Measured values: the supplement of paper PMC7366291
Counter-ions that a name gives are not always drawn. ± gives the standard deviation or the standard deviation of the averaged measurements.

Legend:
Details in all cases: 25 µM; exposure: 24-48 hpf
[1] = tested on: Danio rerio Tg(wt1b:EGFP) embryo, pronephros; assay: glomerular separation, fold change vs DMSO control; higher = glomeruli further apart (abnormal)
In short: (§1)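 Dechorionated Tg(wt1b:EGFP) zebrafish embryos were exposed to 25 μM compound in 0.5% DMSO, HEPES-buffered E3 with 0.003% PTU, from 24 to 48 hpf at 28.5°C. Pronephroi were imaged dorsally in agarose-filled 96-well plates (470 nm, 10 z-slices). On maximum projections, 16 reference points were set manually in Fiji and a macro computed distances and angles. Values more than 2 SD from the feature mean were excluded. Each feature is a fold change relative to the mean of same-day DMSO controls.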

[2] = tested on: Danio rerio Tg(wt1b:EGFP) embryo, pronephros; assay: glomerular width (mean of left and right), fold change vs DMSO control; higher = wider glomerulus
In short: as §1

[3] = tested on: Danio rerio Tg(wt1b:EGFP) embryo, pronephros; assay: fraction of imaged embryos annotated as normal kidney; higher = less nephrotoxic; extreme values may be limits of the assay
In short: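 Dechorionated Tg(wt1b:EGFP) zebrafish embryos were incubated with 25 μM compound in 0.5% DMSO, 5 mM HEPES-buffered E3 and 0.003% PTU from 24 to 48 hpf at 28.5°C. Pronephroi were then imaged by widefield fluorescence, and the fraction of embryos per treatment assigned by hand to the normal-kidney category is given.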

[4] = tested on: Danio rerio Tg(wt1b:EGFP) embryo, pronephros; assay: pronephric angle neck segment to proximal convoluted tubule (mean of left and right), fold change vs DMSO control; higher = larger pronephric angle
In short: as §1

SMILES | glomerular separation [1] | glomerular width [2] | fraction of imaged embryos annotated as normal kidney [3] | pronephric angle neck segment [4]
CC(C)NC(=N)NC(=N)Nc1ccc(Cl)cc1 [Proguanil hydrochloride] | 1.2 ± 0.52 | 0.978 ± 0.0098 | 0.917 | 1.02 ± 0.054
NC[C@@H]1O[C@H](O[C@H]2[C@@H](O)[C@H](O[C@@H]3[C@@H](O)[C@H](N)C[C@H](N)[C@H]3O[C@H]3O[C@H](CO)[C@@H](O)[C@H](O)[C@H]3N)O[C@@H]2CO)[C@H](N)[C@@H](O)[C@@H]1O [Paromomycin sulfate] | 0.691 ± 0.18 | 1.07 ± 0.0023 | 0.75 | 0.99 ± 0.051
Cc1ncc(C[n+]2csc(CCO)c2C)c(N)n1 [Thiamine hydrochloride] | 0.951 ± 0.4 | 1.1 ± 0.036 | 0.917 | 0.994 ± 0.025
N=C(N)c1ccc(OCCCCCOc2ccc(C(=N)N)cc2)cc1 [Pentamidine isethionate] | 0.801 ± 0.21 | 0.99 ± 0.024 | 1 | 0.982 ± 0.02
Cc1ccc(O)c([C@H](CCN(C(C)C)C(C)C)c2ccccc2)c1 [Tolterodine tartrate] | 1.13 ± 0.42 | 1.06 ± 0.022 | 0.818 | 0.986 ± 0.044
CC[C@H]1OC(=O)[C@H](C)[C@@H](O[C@H]2C[C@@](C)(OC)[C@@H](O)[C@H](C)O2)[C@H](C)[C@@H](O[C@@H]2O[C@H](C)C[C@H](N(C)C)[C@H]2O)[C@](C)(OC)C[C@@H](C)C(=O)[C@H](C)[C@@H](O)[C@]1(C)O [Clarithromycin] | 0.802 ± 0.28 | 0.909 ± 0.043 | 1 | 1.06 ± 0.039
COc1ccccc1Oc1c(NS(=O)(=O)c2ccc(C(C)(C)C)cc2)nc(-c2ncccn2)nc1OCCO [Bosentan] | 1.19 ± 0.5 | 1.02 ± 0.034 | 0.833 | 1.03 ± 0.029
